Each structure is given as a SMILES string. Calls of active or inactive are those of the source. Rule for the calls: active = hit-call score of the fitted dose curve at least 0.9, where 1 is the maximum; inactive = score below 0.9.

This experiment can be described thus: APR_HepG2_MicrotubuleCSK_1hr: Apredica 1-hour HepG2 Assay for Microtubule CSK Stabilty (AID 2282669). As to conditions: HepG2 microtubule cytoskeleton imaging, actives raise or lower the signal. Here is the method:
APR_HepG2_1hr is a cell-based, multiplexed-readout assay that uses HepG2, a human liver cell line, with measurements taken at 1 hour after chemical dosing in a 384-well plate.APR_HepG2_MicrotubuleCSK_1hr is one of 10 assay component(s) measured or calculated from the APR_HepG2_1hr assay. It is designed to make measurements of protein conformation, a form of conformation reporter, as detected with fluorescence intensity signals by HCS Fluorescent Imaging technology.Data from the assay component APR_HepG2_MicrotubuleCSK_1hr was analyzed into 1 assay endpoint. This assay endpoint, APR_HepG2_MicrotubuleCSK_1hr, was analyzed with bidirectional fitting relative to DMSO as the negative control and baseline of activity. Using a type of conformation reporter, measures of protein for gain or loss-of-signal activity can be used to understand the signaling at the cellular-level. Furthermore, this assay endpoint can be referred to as a primary readout, because this assay has produced multiple assay endpoints where this one serves a signaling function. To generalize the intended target to other relatable targets, this assay endpoint is annotated to the cell morphology intended target family, where the subfamily is cell conformation.
Cells were treated with dimethyl sulfoxide (DMSO) as a solvent control at a final concentration of 0.5% v/v or with compounds in DMSO with a resulting final DMSO concentration of 0.5% v/v. Compound treatment was done at concentrations of 0.39, 0.78, 1.56, 3.12, 6.24, 12.5, 25, 50, 100, and 200 uM in duplicate on each plate. Cells were treated with compounds for 1, 24, or 72 hr. Carbonyl […] m-chloro-phenylhydrazone (CCCP) and taxol were used as positive controls for mitochondrial function and cytoskeletal stability, respectively; DMSO served as the negative control for this experiment. Cells were fixed by the direct addition of 50 uL formaldehyde in Hank's Balanced Salt Solution (HBSS) to a final concentration of 3.7%. After incubation in the fixation medium for 30 min at room temperature (293-298 K), cells were rinsed twice with HBSS and treated with cell permeabilization buffer (16 uL of 0.5% Triton X-100) for 10 min at room temperature (293-298 K) before labeling. For mitochondrial membrane potential and mitochondrial measurements, pre-fixed cells were incubated with 50 uL of MitoTracker Red CMXRos (Invitrogen) at a concentration of 250 nM for 30 min before fixation. In the remaining cases, post-fixed cells were labeled by incubation with a multiplexed mixture of primary antibodies in HBSS for 60 min at room temperature (293-298 K) to detect immunoreactivity of c-Jun (1:500), phospho-histone H3 (1:100), phospho-histone H2A.x (1:200), p53 (1:400), alpha-tubulin (1:200) and Hoechst 33342 (2 ug/mL). Cells were labeled for multiplexed imaging on two separate plates: a) Hoechst 33342, MitoTracker Red, phospho-histone H3, and alpha-tubulin, and b) Hoechst 33342, phospho-histone H2A.x, and c-Jun. A final rinse with HBSS (50 uL) was performed before analysis. The primary and secondary antibodies for the proteins were phospho-histone H3 (rabbit anti-phospho-histone H3 and FITC-donkey anti-rabbit IgG), phospho-histone H2A.x (mouse anti-phospho-histone H2A.x and FITC-donkey anti-mouse IgG), c-Jun (rabbit anti-phospho-c-Jun and Cy3-donkey anti-rabbit IgG), p53 (sheep anti-p53 and Cy5-donkey anti-sheep IgG), alpha-tubulin (mouse anti-alpha-tubulin and Cy5-donkey anti-mouse IgG). These antibodies are available as the CellCiphr HepG2 assay kit (Millipore).Digital images of each well were captured using a Cellomics ArrayScan VTI (Thermo Scientific Cellomics) (0.8 NA objective, 0.63x optical coupler, and XF-93 filter set) at 20x magnification. The images were acquired using the autofocus feature of the ArrayScan instrument, which entails the following steps. First, the camera focuses on channel 1 (Hoechst 33342), where nuclei are identified. Second, a Z offset of 1 um is used for capturing mitochondria (MitoTracker Red). […]
For the molecule `CC(C)(c1ccc(O)cc1)c1ccc(O)cc1`, the molecule was called inactive.
The value for `CCCCOCCOCCOCc1cc2c(cc1CCC)OCO2` was “inactive”.
As to `N#CSCSc1nc2ccccc2s1`, the outcome was inactive.
The value for `CCCCC(CC)CN1C(=O)C2C3C=CC(C3)C2C1=O` (stereo not given) was “inactive”; that for `CCOC(=O)C(C)Oc1ccc(Oc2nc3ccc(Cl)cc3o2)cc1` (stereo not given) was “inactive”; that for `COC(=O)c1ccccc1C(=O)O` was “inactive”.
`C=CCOC(Cn1ccnc1)c1ccc(Cl)cc1Cl` (stereo not given): the call was inactive.
The value for `CCCCOC(=O)C(C)Oc1ccc(Oc2ccc(C(F)(F)F)cn2)cc1` (stereo not given) was “inactive”; that for `CC1(C)C(C=C(Cl)Cl)C1C(=O)OCc1cccc(Oc2ccccc2)c1` (stereo not given) was “inactive”; that for `c1ccc2[nH]c(-c3cscn3)nc2c1` was “inactive”.
The value for `COC(=O)c1c(Cl)nn(C)c1S(=O)(=O)NC(=O)Nc1nc(OC)cc(OC)n1` was “inactive”.
The value for `COC(=O)CSc1cc(N=c2sc(=O)n3n2CCCC3)c(F)cc1Cl` was “inactive”; that for `COc1nc(C)nc(NC(=O)NS(=O)(=O)c2ccccc2OCCCl)n1` was “inactive”.
Take `O=C(Nc1ccc([N+](=O)[O-])cc1Cl)c1cc(Cl)ccc1O`: the outcome was inactive.
In the case of `CCN(Cc1c(F)cccc1Cl)c1c([N+](=O)[O-])cc(C(F)(F)F)cc1[N+](=O)[O-]` it was “inactive”; in that of `COC(=O)c1ccc(I)cc1S(=O)(=O)NC(=O)Nc1nc(C)nc(OC)n1`, “inactive”.
The value for `Cc1nn(C)c(Oc2ccccc2)c1C=NOCc1ccc(C(=O)OC(C)(C)C)cc1` was “inactive”; that for `O=C(O)C1(C(=O)Nc2ccc(Cl)cc2Cl)CC1` was “inactive”.
In the case of `CCOC(=O)COc1cc(-n2ncc(C(F)(F)F)c(C)c2=O)c(F)cc1Cl` it was “inactive”; in that of `CCC(C)OC(=O)N1CCCCC1CCO` (stereo not given), “inactive”; in that of `CC(C)(C)[C@@H](O)[C@@H](Cc1ccc(Cl)cc1)n1cncn1`, “inactive”.
Consider `COC(=O)c1ccccc1S(=O)(=O)NC(=O)Nc1nc(OC(F)F)cc(OC(F)F)n1`, for which the molecule was called inactive.
For `COc1c(Cl)ccc(Cl)c1C(=O)O`, the molecule was classed as inactive.
On to `CCCN(CCC)C(=O)SCC`, for which the call was inactive.
In the case of `CCCCOC(=O)[C@@H](C)Oc1ccc(Oc2ccc(C(F)(F)F)cn2)cc1` it was “inactive”.
As for `CCC(O)=C1C(=O)CC(C(=O)O)CC1=O` (stereo not given), the result was inactive.
In the case of `CCCOC(=O)c1ccc(C(=O)OCCC)nc1` it was “inactive”.
Consider `CCN(CC)C(=O)c1cccc(C)c1`, for which the call was inactive.
In the case of `CCOC(=O)[C@H](C)Oc1ccc(Oc2nc3ccc(Cl)cc3o2)cc1` it was “inactive”; in that of `COC(=O)c1ccc(CNS(C)(=O)=O)cc1S(=O)(=O)NC(=O)Nc1nc(OC)cc(OC)n1`, “inactive”.
The value for `OB(O)O` was “inactive”.
`CSC(=O)c1cccc2nnsc12`: the call was inactive.
In the case of `S=C(S)NCCNC(=S)S.[Mn+2].[S-]C([S-])=NCCN=C([S-])[S-].[Zn+2]` it was “inactive”; in that of `CCCCCCC(C)OC(=O)COc1nc(F)c(Cl)c(N)c1Cl` (stereo not given), “inactive”; in that of `CCOC(=O)C(C)Oc1ccc(Oc2cnc3cc(Cl)ccc3n2)cc1` (stereo not given), “inactive”.
The value for `COCCO` was “inactive”; that for `CCCN(CCC)c1c([N+](=O)[O-])cc(C(F)(F)F)c(N)c1[N+](=O)[O-]` was “inactive”.
The value for `CCCCCOC(=O)COc1cc(N2C(=O)C3=C(CCCC3)C2=O)c(F)cc1Cl` was “inactive”.
Turning to `COC(=O)c1cccc(C)c1S(=O)(=O)NC(=O)Nc1nc(OCC(F)(F)F)nc(N(C)C)n1`, the outcome was inactive.
The value for `CCOC(=O)NCCOc1ccc(Oc2ccccc2)cc1` was “inactive”.

(Values after PubChem BioAssay (EPA / NIEHS).)
